Compounds with a hit are over-represented: about 3.4% of the library has one in this group of screens.
FBW7 act – human FBW7 E3 ligase activation, primary screen | AlphaScreen FBW7–phospho-cyclin E peptide binding, activator screen | AID 1259310 | normalized activity (activation), % at 26.1 µM | hit rate 0.13% among 650,000; in the data active = normalized activity above about 1.9%;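 note: purified mutant Fbw7 with reduced substrate affinity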
TEAD-YAP block – TEAD-YAP interaction inhibition; hit rate 1.4% among 640,000; AID 1259422; HEK-TIYL cells, TEAD-Gal4/YAP UAS-luciferase luminescence; inhibition, % at 9.12 µM; in the data active = inhibition above about 32%
GPR151 ag – activates the human receptor GPR151; Q8TDV0; PathHunter beta-arrestin GPR151 cells, luminescence; activation, % at 11.2 µM; hit rate 1% among 650,000; AID 1508602; in the data active = activation above about 4.9%
MITF primary – human MITF inhibition, primary screen. AID 1259374. hit rate 0.91% among 650,000. inhibition, % at 2.6 µM. O75030. AlphaScreen MITF homodimerization, bead proximity signal; in the data active = inhibition above about 50%
Target sequence (O75030 whole entry, looked up): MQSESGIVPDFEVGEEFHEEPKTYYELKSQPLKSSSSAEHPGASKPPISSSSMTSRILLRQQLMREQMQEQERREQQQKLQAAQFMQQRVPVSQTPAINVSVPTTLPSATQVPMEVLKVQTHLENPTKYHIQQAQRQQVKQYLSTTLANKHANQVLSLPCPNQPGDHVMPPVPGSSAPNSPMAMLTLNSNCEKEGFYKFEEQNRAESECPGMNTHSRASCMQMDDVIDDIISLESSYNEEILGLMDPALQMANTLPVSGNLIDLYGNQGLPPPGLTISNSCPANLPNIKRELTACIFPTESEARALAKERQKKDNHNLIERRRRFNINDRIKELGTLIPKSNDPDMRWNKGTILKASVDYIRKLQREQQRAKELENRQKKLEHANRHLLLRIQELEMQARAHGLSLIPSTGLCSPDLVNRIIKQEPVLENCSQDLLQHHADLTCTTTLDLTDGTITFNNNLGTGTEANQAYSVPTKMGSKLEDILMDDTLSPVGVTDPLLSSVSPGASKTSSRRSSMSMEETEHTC
A number is an active result; 0 = inactive; - = no result shown; ! = a repeat was not active.

SMILES	FBW7 act	TEAD-YAP block	GPR151 ag	MITF primary
C=CCOC(=O)C1=C(C)Nc2nnnn2C1c1cccc(OC)c1 (stereo unspecified)	0	50	0	0
COc1ccc(CNS(=O)(=O)c2cc(C(=O)Nc3ccc(Oc4ccccc4)cc3)ccc2F)cc1	0	0	0	0
Cc1cccc(NC(=O)C2C3C=CC4(O3)C2C(=O)N(CCC(C)C)C4C(=O)NC2CCCC(C)C2C)c1 (stereo unspecified)	0	0	0	0
COc1ccc(CCNc2cc(C)nc(Nc3cc(OC)c(OC)c(OC)c3)n2)cc1	0	35.8	0	0
COc1ccc(-c2csc(NC(=O)c3ccccc3NS(=O)(=O)c3ccc(C)cc3)n2)cc1	0	38	0	0
COc1ccc(/C=C2\Oc3cc(OC(C)=O)ccc3C2=O)cc1	0	51	0	0
Oc1ccc(CCNc2nc(N3CCN(c4ccccn4)CC3)nc3c2ncn3-c2ccsc2)cc1	0	53	0	0
COc1ccc(C(=O)C[n+]2cc(-c3ccc(OC)cc3)n3c2CCCCC3)cc1	0	38.0	0	0
O=C(OC1CCOC1=O)c1ccc(S(=O)(=O)N2CCCC2)cc1 (stereo unspecified)	0	0	0	0
CC1CC(=O)N(c2ccc(N3CCCCCC3)c([N+](=O)[O-])c2)C1=O (stereo unspecified)	0	0	0	0
CC[N+](CC)=c1ccc2nc3c(cc(N)c4ccccc43)oc-2c1	0	33	0	0
NC(=O)NCC12CC3CC(CC(C3)C1)C2	0	0	0	0
O=C1NC(=Nc2ccccc2)S/C1=C/c1ccc(O)c(O)c1	0	47.1	0	0
CCOC(=O)C1CCCN(C(=O)Cc2c(F)cccc2Cl)C1 (stereo unspecified)	0	0	0	0
Cc1nn(-c2nc3ccccc3[nH]2)c(=O)c2ccccc12	0	97	0	0
CCN(Cc1ccccc1)C(=O)c1sc2nc3n(c(=O)c2c1C)CCCC3	0	37	0	0
Cn1cc(CN2CCc3ccc(NC(=O)C4CCCO4)cc3C2)c(-c2ccccc2)n1 (stereo unspecified)	0	0	0	0
COc1ccc(-c2cnnc(N[C@H]3CCCCNC3=O)n2)cc1	0	0	0	0
CCN1C(=O)/C(=C\c2ccc(OC)c([N+](=O)[O-])c2)SC1=S	0	0	0	0
CSc1ccc(NC(=O)Nc2cccn(Cc3ccc(C)cc3)c2=O)cc1	0	33.2	0	0
COc1ccc(CCNc2ncnc3c2nc(-c2ccc(N4CCOCC4)nc2)n3C(C)C)cc1	0	59.0	0	0
CCOc1cc(Cl)c(/C=C2/NC(=O)NC2=O)cc1OCC	0	0	0	0
Cc1nc2scc(C)n2c1C(=O)NC1CCC1	1.9	0	0	0
O=C(c1ccc(Br)cc1)c1cc([N+](=O)[O-])ccc1N1CCOCC1	0	54	0	0
O=C(O)/C=C\C(=O)Nc1ccc2cn[nH]c2c1	0	47	0	0
SMILES	FBW7 act	TEAD-YAP block	GPR151 ag	MITF primary
COc1ccccc1-c1c(C(F)(F)F)oc2cc(OC(=O)N3CCOCC3)ccc2c1=O	0	52	0	0
CCN(CC)C(=O)[C@@H]1C[C@@H](NCc2cccc(OC)c2)CN1Cc1ccc(Cl)cc1	0	0	0	0
CCCNc1nc(NCCCN2CCCC2=O)nc2c1ncn2-c1ccccc1	0	41.8	0	0
CCCCc1ccc(-n2nnnc2SCC(=O)Nc2sccc2C(N)=O)cc1	0	37	0	0
c1ccc(-c2nc(NC3CCCCC3)cc(-c3ccncc3)n2)nc1	0	36	0	0
CC(C)(C)OC(=O)N/N=C\c1cccs1	5.6	0	0	0
CCOC(=O)c1oc2cc(NC(=O)c3ccc(OC)c(OC)c3)ccc2c1C	0	0	0	0
COc1ccccc1CN1CCN(S(=O)(=O)c2ccc(NC(C)=O)cc2)CC1	0	0	0	0
Cn1c(Nc2nccc(Nc3ccc(N4CCOCC4)cc3)n2)nc2ccccc21	0	54	0	0
Nc1ccc2c(c1)C(=O)NC2=O	0	0	0	0
Cc1ccc2c(c1)NC(=O)c1cc(NC(=O)c3ccccc3Br)ccc1O2	0	44	0	0
COC(=O)c1cccc(-n2c(C)cc(/C=C(\C#N)C(=O)Nc3ccc(OC)cc3)c2C)c1	0	53	0	0
CCc1ccccc1NC(=O)CSc1nc2nc(C)c(Cc3ccc(F)cc3Cl)c(C)n2n1	0	0	0	0
CCOC(=O)c1cccc2c1NC(c1ccc(C(=O)O)cc1)C1CC=CC21 (stereo unspecified)	0	0	0	83
Oc1c(C(c2ccncc2)N2CCOCC2)ccc2cccnc12 (stereo unspecified)	0	71	0	90
CC(NC(=O)c1cnccn1)c1nc(-c2ccncc2)n[nH]1 (stereo unspecified)	0	0	0	0
COc1cccc(/C=N\NC(=O)c2n[nH]c3c2CCCC3)c1OC	0	0	0	0
Cn1c(=O)c2c(ncn2CC(=O)N2c3ccccc3Sc3ccccc32)n(C)c1=O	0	0	0	0
Cc1nc(N=Nc2cc(S(=O)(=O)O)c3cc([N+](=O)[O-])cc(S(=O)(=O)O)c3c2)c(COP(=O)(O)O)c(C=O)c1O	0	0	0	77.2!
CN1CCN(c2ncnc3c2cnn3-c2ccc(Cl)cc2)CC1	0	67	0	0
CCCCOc1ccc2c3c(c(=O)oc2c1)CCC3	0	0	0	0
Cc1ccn2c(-c3csc(Nc4ccc(Cl)cc4)n3)c(C)nc2c1	0	55	0	0
Nc1ccc2nc(SCC(=O)N3CCN(c4nc5ccccc5s4)CC3)sc2c1	0	0	0	0
CC(=O)N[C@H]1[C@H](Oc2cccc3ccccc23)O[C@H](COC(C)=O)[C@@H](OC(C)=O)[C@@H]1OC(C)=O	0	0	0	0
CC[n+]1ccc(/C=C/c2cccc(OC)c2OC)cc1	0	34	0	0
SMILES	FBW7 act	TEAD-YAP block	GPR151 ag	MITF primary
COc1ccc(C(CC(=O)NCCc2ccccc2)N2Cc3ccccc3C2=O)cc1OC (stereo unspecified)	0	0	0	0
COc1cccc(/C=N/NC(=O)C(=O)Nc2ccccc2OC(F)(F)C(F)F)c1O	0	64.9	0	0
CCC(=O)Nc1nnc(-c2ccc3c(c2)CCCC3)o1	0	0	0	0
CN(Cc1ccccc1)C1(O)C(=O)Nc2ccc(Cl)cc21 (stereo unspecified)	0	0	0	0
Cc1nc(C)n(-c2ccc(Nc3nccc(-c4ccccc4-c4ccccc4)n3)cc2)n1	0	0	0	0
CCS(=O)(=O)c1ncc(Cl)c(C(=O)Nc2ccc(C)c(C)c2)n1	0	35	0	0
c1ccc(-c2ccc(N3CCCCCC3)nn2)cc1	0	93.1	0	0
CC(=O)Nc1ccc(Nc2nc(-c3cccc(N)c3)nc3c2ncn3-c2ccccc2)cc1	0	41	0	0
Cc1ccnc(NC(c2cc(C)ccc2O)c2ccc3cccnc3c2O)c1 (stereo unspecified)	0	0	0	0
CS(=O)(=O)N(CC(=O)Nc1cccc(F)c1)c1ccccc1F	0	0	0	0
FC(F)(F)c1ccc(N(c2cccnc2)C2CCN(c3ccc(C(F)(F)F)cn3)CC2)cc1	-	-	0	-
COc1ccc(-c2nc3c4cnn(-c5ccc(Cl)cc5)c4ncn3n2)cc1	0	0	0	0
Oc1ccccc1N1CCN(c2ncnc3sccc23)CC1	0	56	0	0
O=C(Nc1ccc2c(c1)oc1ccccc12)c1cc(I)ccc1Cl	0	0	0	0

Source: PubChem
